Screening data (PubChem)
Pf growth 96h – inhibits malaria parasite growth, 96 h | P. falciparum luciferase reporter growth, 96 h | Potency, µM (doses to about 28.7 µM), hits mostly inhibitors | 320,000 compounds, 6.9% hits
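Two-generation exposure (96 h) targets delayed-death phenotype. Reporter parasites carrying integrated firefly luciferase, in red cells at 2% hematocrit and 0.05% parasitemia final, kept at 37 C, 5% CO2; luminescence loss indicates inhibition.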
Shiga inhibitor – Shiga toxin inhibition | 290,000 compounds, 9.2% hits | inhibition, % at 38.7 µM | Vero cells, Shiga toxin protein synthesis inhibition reporter | AID 2315; in the data active means inhibition mostly above about 28%, no sharp cut-off; inactive means mostly below about 43%
HCMV antiviral – blocks human cytomegalovirus replication. HFF cells, HCMV-luciferase reporter, 72 h; stronger effect = lower value. activity change, negative = inhibition, % at 57.5 µM. 410,000 compounds, 4.5% hits. AID 1259415; in the data active means activity change below about -60%; inconclusive means no clear call, values can overlap the other calls; inactive means above about -39%
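Steps: HFFs plated, 16 h 37C; compounds added; HCMV-luciferase added to MOI 1 PFU/cell; 72 h 37C; OneGlo reagent, 5 min room temperature; luminescence read, normalized to controls.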
Pf growth 48h – inhibits P. falciparum growth in the first generation, 48 h. P. falciparum luciferase growth in erythrocytes, 48 h. 310,000 compounds, 5.9% hits. Potency, µM (doses to about 28.7 µM), hits mostly inhibitors. AID 504832
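Luciferase-expressing parasites in RBCs, 2% Hct / 0.1% parasitemia final; RPMI 1640 + 0.5% Albumax; 37 C, 5% CO2, one generation; luminescence read-out, lower signal = inhibition.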
Cycloheximide cs – affects cycloheximide protein synthesis inhibition readout, counter-screen | 300,000 compounds, 12% hits | cell reporter, cycloheximide protein synthesis inhibition counterscreen | max response, %; in the data active means max response mostly above about 13%, no sharp cut-off; inactive means mostly below about 14%; further: read at 38.3 µM for the half of the compounds with a filed dose
Each line names hits and unclear results; the compound was inactive in the other large screens. Hits are enriched below; roughly 20% of the tested compounds scored in any of these assays. Unless noted, the call rests on the fitted dose curve; in most records, active means well fitted inhibition curve with a large enough effect; inconclusive means small, poorly fitted or top-dose-only effect, or another doubt; inactive means no such curve, though single readings can be large or run the other way.

Cn1c(=O)oc2cc(S(=O)(=O)N3CCCC(C(=O)NCCc4ccccc4)C3)ccc21 (centres undefined)	none (no result: Pf growth 96h, Shiga inhibitor, Pf growth 48h, Cycloheximide cs)
CC(C)NC(=O)c1cnc(N2CCN(Cc3cccc(F)c3)C2=O)s1	none (no result: Pf growth 96h, Shiga inhibitor, Pf growth 48h, Cycloheximide cs)
CCOc1ccccc1-n1c(N)c(C(=O)OC)c2nc3ccccc3nc21	none (no result: Pf growth 96h, Shiga inhibitor, Pf growth 48h, Cycloheximide cs)
Cc1nc2ccccc2c2c1CC(C(C)(Cl)Br)O2 (centres undefined)	HCMV antiviral -92.5, Pf growth 48h inconclusive
Cc1ccc(C(=S)N2CCN(Cc3ccccc3)CC2)cc1	Pf growth 96h inconclusive
CC1=C(C)CC(C(=O)NCc2cccc(Cl)c2)C(C(=O)O)C1 (centres undefined)	Pf growth 96h 13µM
C=Cn1cc[n+](CC(=O)c2cccs2)c1	Pf growth 96h 6.6µM, Pf growth 48h inconclusive
CCCn1c(=N)n(CC(=O)c2ccc(OCC(=O)OC)cc2)c2ccccc21	HCMV antiviral -95.5 (no result: Pf growth 96h, Shiga inhibitor, Pf growth 48h, Cycloheximide cs)
CCOC1=NC(=C(c2ccccc2)c2ccccc2)OC1=O	none (no result: Pf growth 96h, Shiga inhibitor, Pf growth 48h, Cycloheximide cs)
O=C(Nc1ccc2oc(-c3cccnc3)nc2c1)c1ccccc1F	none (no result: Pf growth 96h, Shiga inhibitor, Pf growth 48h, Cycloheximide cs)
COc1ccc(-c2csc(Nc3ccccc3)[n+]2Cc2ccccc2)cc1	Pf growth 96h 13µM, Shiga inhibitor 55, Cycloheximide cs 38
CC(=O)N1CCOc2ccc(S(=O)(=O)NC[C@H]3O[C@@H](n4ccc(N)nc4=O)[C@H](O)[C@@H]3O)cc21	none (no result: Pf growth 96h, Shiga inhibitor, Pf growth 48h, Cycloheximide cs)
O=C(NCc1ccccn1)c1ccc(N2CCCC2=O)cc1	Cycloheximide cs 23
CCOC(=O)c1c(C)oc2nc(C)nc(NCC3CCN(Cc4cccc(C)c4)CC3)c12	none (no result: Pf growth 96h, Shiga inhibitor, Pf growth 48h, Cycloheximide cs)
O=C(O)c1ccc(S(=O)(=O)N2CCSCC2)cc1	Pf growth 96h inconclusive
CCN(CC)S(=O)(=O)c1ccc(N2CCOCC2)c(NC(=O)c2ccc(F)cc2)c1	Pf growth 96h inconclusive
COc1cc2c(cc1OC)C(C)N(C(=O)c1cc(C)on1)CC2 (centres undefined)	HCMV antiviral -66.2
COc1cccc(/C=N/n2c(C)nc3ccccc32)c1OC	Shiga inhibitor 37.9
CC(C)(C)C(=O)Cn1c(=N)n(Cc2ccccc2Cl)c2ccccc21	Pf growth 96h inconclusive (no result: Pf growth 48h)
COc1cc2cc(CNc3ccc(C)cc3)c(=O)n(CC(=O)Nc3ccc(C(C)C)cc3)c2cc1OC	HCMV antiviral -105 (no result: Pf growth 96h, Shiga inhibitor, Pf growth 48h, Cycloheximide cs)
COc1cc2nc(SCc3cccc(Cl)c3)n3nc(CCn4nc(C)cc4C)nc3c2cc1OC	none (no result: Pf growth 96h, Shiga inhibitor, Pf growth 48h, Cycloheximide cs)
CCOC(=O)C1CCCN(c2c(NCCCN(CC)c3ccccc3)c(=O)c2=O)C1 (centres undefined)	Pf growth 48h inconclusive
O=C(Nc1ccc(OC(F)F)c(Cl)c1)[C@@H]1CCCN1C(=O)c1cccs1	Pf growth 96h 4.1µM, Pf growth 48h inconclusive
O=C(NCc1cccc(Cl)c1)C1CCC(=O)N(CC2CCCCC2)C1 (centres undefined)	Pf growth 96h 14.7µM
Cc1ccc(S(=O)(=O)N2CCN(C(=O)c3ccc(N4CCCCC4)c([N+](=O)[O-])c3)CC2)cc1	Pf growth 96h 10.4µM, Pf growth 48h inconclusive (no result: HCMV antiviral)
O=[N+]([O-])c1ccc(/C=N/Nc2cc(Cl)nc(-c3ccccc3)n2)cc1	Pf growth 96h inconclusive, Pf growth 48h inconclusive
Cc1ccc(C(C)NC(=S)NC2CCCCC2)cc1C (centres undefined)	Pf growth 96h 10µM, HCMV antiviral -75, Pf growth 48h 10µM
CC[C@H](C)[C@H](NC(=O)[C@H](CC(=O)O)NC(=O)[C@H](CC(C)C)NC(=O)[C@H](Cc1cnc[nH]1)NC(=O)[C@H](C)NC(=O)[C@H](Cc1ccccc1)NC(=O)[C@H](Cc1ccc(O)cc1)NC(=O)[C@@H](NC(=O)[C@H](C)NC(=O)[C@H](CCC(=O)O)NC(=O)[C@H](CCC(=O)O)NC(=O)[C@H](CC(=O)O)NC(=O)CCC(=O)O)C(C)C)C(=O)N[C@H](C(=O)N[C@@H](Cc1c[nH]c2ccccc12)C(=O)O)[C@@H](C)CC	none (no result: Pf growth 96h, HCMV antiviral, Pf growth 48h)
Cc1ccc(NC(=O)c2cc(S(=O)(=O)N(C)C3CCCCC3)ccc2F)cc1C	none (no result: Pf growth 96h, Shiga inhibitor, Pf growth 48h, Cycloheximide cs)
c1ccc(-c2noc(-c3cccc4ccccc34)n2)nc1	Shiga inhibitor 40.6, Cycloheximide cs 42.6
Cc1ccc(NC(=O)Nc2ccc3c(c2)CCC3)cc1	Shiga inhibitor 53.7, Cycloheximide cs 47.8
Cc1ccc(NS(=O)(=O)c2ccc(C(=O)N3CCN(c4ncccn4)CC3)cc2)cc1	HCMV antiviral -77.2
O=C(Nc1ccc2c(c1)CCC2)Nc1ccccc1F	Shiga inhibitor 64.5, Cycloheximide cs 46.6
Oc1ccc(Cl)cc1C1=NNC(c2ccc(Cl)cc2)C1 (centres undefined)	Pf growth 96h inconclusive, Shiga inhibitor 31, Pf growth 48h inconclusive, Cycloheximide cs 30
COc1ccc(-c2nnc(SCc3c(C)noc3C)o2)cc1	Shiga inhibitor 68.4, Cycloheximide cs 27.2
Cc1c(Cl)cccc1NC(=O)c1cc(-c2ccccc2O)n[nH]1	Pf growth 96h inconclusive, Cycloheximide cs 18 (no result: Pf growth 48h)
Cc1cc(C)nc(NS(=O)(=O)c2ccc(NC(=O)c3cc(=O)c4ccccc4o3)cc2)n1	none
Cc1ccc(N=Nc2c(C)[nH]n(-c3ccccc3)c2=O)c(C)c1	Pf growth 48h inconclusive
C#CCN(C(=O)CC1C(=O)NCCN1C/C=C/c1ccccc1)C1CCCCC1 (centres undefined)	Pf growth 96h 4.7µM
COc1ccc(C(=O)/C=C/C(=O)N(Cc2ccc(F)cc2)C(C(=O)NC2CCCCC2)c2ccncc2)c(O)c1 (centres undefined)	Pf growth 48h 5.2µM (no result: HCMV antiviral)
Cc1cccc(NC(=S)NC(=O)c2ccc(Br)o2)c1C	none
O=c1nc(/C=C/c2ccccc2C(F)(F)F)cc(C(F)(F)F)[nH]1	Pf growth 96h inconclusive, Pf growth 48h inconclusive
CCC(C)NC(=O)CSc1nc2ccccc2c(=O)n1-c1c(C)n(C)n(-c2ccccc2)c1=O (centres undefined)	none
CCC(=O)N(Cc1c(C)nn(-c2ccccc2)c1Cl)c1ccc(Cl)cc1	HCMV antiviral inconclusive, Pf growth 48h 10µM
O=C(Cc1c[nH]c2ccccc12)NCc1ccc2c(c1)OCO2	Cycloheximide cs 18.7
CC(=O)N(C)c1ccc(NC(=S)Nc2ccccc2)cc1	none
Cc1ccc(/C(O)=C2\C(=O)C(=O)N(C)C2c2cccc([N+](=O)[O-])c2)cc1 (centres undefined)	none
NC(=S)NN=C(c1ccc(F)cc1)C1CC1	none (no result: Pf growth 96h, Shiga inhibitor, Pf growth 48h, Cycloheximide cs)
Cc1occc1-c1nnc(SCC(=O)N2CCCCC2)n1C	none (no result: Shiga inhibitor, Cycloheximide cs)
CN(Cc1ccccc1)C(=O)C1CCC(CNS(=O)(=O)c2ccc3c(c2)CCCC(=O)N3)CC1 (centres undefined)	none (no result: Pf growth 96h, Shiga inhibitor, Pf growth 48h, Cycloheximide cs)
Cc1ccc(/C=N/NC(=O)c2ccc(Br)o2)s1	Shiga inhibitor 82, Cycloheximide cs 43
COc1ccccc1C1=NOC(C)(c2sc(-c3ccc(Cl)cc3)nc2C)C1 (centres undefined)	Shiga inhibitor 31, Cycloheximide cs 20
N#CC1(Cc2ccccc2Cl)c2ccccc2C=CN1C(=O)c1ccccc1 (centres undefined)	Pf growth 48h inconclusive (no result: Pf growth 96h)
CCCc1ccc(Oc2cn[nH]c2-c2ccc(O)c(C)c2O)cc1	Pf growth 96h 10µM, HCMV antiviral -61
CC(C)CC(=O)c1c[nH]c(C(=O)NCc2cccnc2)c1	Pf growth 96h inconclusive, Pf growth 48h 10µM
CCc1c(C)sc(NC(=O)OC)c1C(N)=O	Pf growth 96h 4.15µM
COc1ccc(/C=N/N2CCN(c3ccc(Cl)cc3)CC2)cc1	none (no result: Shiga inhibitor)
COc1ccc(NC(=O)c2c(N)no[n+]2[O-])c(OC)c1	HCMV antiviral inconclusive
COc1ccc(CCN2C(=O)CC(N3CCN(C/C=C/c4ccccc4)CC3)C2=O)cc1OC (centres undefined)	Pf growth 96h inconclusive, Pf growth 48h inconclusive
O=C(CN1CCN(c2ccc(Cl)cc2)CC1)NCc1ccccc1	none
CCCCn1c(SCC(=O)c2ccc3c(c2)OCCO3)nnc1-c1ccco1	Pf growth 96h inconclusive, Pf growth 48h inconclusive
